Inconclusive results are not listed. Where a call stands in place of a potency, no number is given. Active and inactive are the calls of the source. The call rests on the fitted dose curve; in most records, active means well fitted cell-killing curve with a large enough effect in the repeat runs; inconclusive means weak or mixed curves, or effect the other way; inactive means flat fitted curve, though single readings scatter.
Assay: cAMP Responsive Elements (CRE) small molecule antagonists, cell-based qHTS assay: qHTS cell viability counter screen (AID 2060913); further: nearly all actives have a fitted effect of over 40% in size
Settings: CRE-bla HEK293T viability, CellTiter-Glo luminescence, 5 h; series mostly up to 92.4 µM
How it was run: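 Steps: cells plated and held 18 hrs at 37 C/5% CO2; compounds and NKH477 (0.25 uM final) added; 3 hrs incubation; reporter substrate read; CellTiter-Glo added to measure cytotoxicity by luminescence.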
Potency means the concentration at half of the fitted maximal effect.

Compound	Potency
C[C@]12CC[C@@H](O)C[C@@H]1CC[C@@H]1[C@@H]2CC[C@]2(C)C(=O)CC[C@@H]12	inactive
Cc1ccc2cc3c(ccc4ccccc43)c3c2c1CC3	inactive
CC(C)[C@H](C(=O)OC(C#N)c1cccc(Oc2ccccc2)c1)c1ccc(OC(F)F)cc1 (stereo not given in full)	inactive
COc1cccc2c1C(=O)c1c(O)c3c(c(O)c1C2=O)C[C@@](O)(C(=O)CO)CC3OC1CC(N2CCOC(OC)C2)C(O)C(C)O1 (stereo not given in full)	inactive
COC(=O)C1=CCCN(C)C1	inactive
CCCCCCCCCC(=O)O[C@H]1CC[C@H]2[C@@H]3CCC4=CC(=O)CC[C@@H]4[C@H]3CC[C@]12C	inactive
CCCN(CCC)N=O	inactive
C#CC1(O)CCCCC1	inactive
c1ccc(OP(Oc2ccccc2)Oc2ccccc2)cc1	inactive
CCOP(=O)(NC(C)C)Oc1ccc(SC)c(C)c1 (stereo not given)	inactive
O=C(O)CCCOc1ccc(Cl)cc1Cl	inactive
NNCCO	inactive
COc1cc(C[C@@H](C)N)c(OC)cc1C	inactive
CC(C)(C)CC(C)(C)c1ccc(O)cc1	43.3 µM (active)
CC(Cc1ccc(C(C)(C)C)cc1)CN1C[C@@H](C)O[C@@H](C)C1 (stereo not given in full)	inactive
N#C/C=C/c1ccccc1	inactive
O=C/C(Cl)=C(/Cl)C(=O)O	inactive
Nc1n[nH]c(N)n1	inactive
Cc1cc(C(F)(C(F)(F)F)C(F)(F)F)ccc1NC(=O)c1cccc(I)c1C(=O)NC(C)(C)CS(C)(=O)=O	inactive
BrC(Br)C(Br)(Br)Br	inactive

Compound	Potency
CC(C=O)Cc1ccc2c(c1)OCO2 (stereo not given)	inactive
CC(=O)O[C@H]1CC[C@@]2(C)C(=CC[C@@H]3[C@@H]2CC[C@]2(C)C(=O)CC[C@@H]32)C1	inactive
CCOP(=S)(Oc1cnc(C(C)(C)C)nc1)OC(C)C (stereo not given)	inactive
[CH3][Sn]([Cl])([Cl])[Cl]	inactive
CNC(=O)O/N=C(\C)C(C)S(C)(=O)=O (stereo not given)	inactive
O=C1C[C@@H]2OCC=C3CN4CC[C@]56c7ccccc7N1[C@H]5[C@H]2[C@H]3C[C@H]46	inactive
CCN(CC)c1c([N+](=O)[O-])cc(C(F)(F)F)c(N)c1[N+](=O)[O-]	54.5 µM (active)
COC(=O)Cc1ccccc1	inactive
O=C1c2ccccc2C(=O)C1C(=O)C(c1ccccc1)c1ccccc1	inactive
ClC1=C(Cl)[C@]2(Cl)[C@@H]3[C@H]4C[C@H]([C@@H]5O[C@H]45)[C@@H]3[C@@]1(Cl)C2(Cl)Cl	inactive
CCOC(=O)[C@]1(c2ccccc2)Oc2ccccc2[C@@H]1N	inactive
N#Cc1ccccn1	inactive
CN(CCCC(O)c1cccnc1)N=O (stereo not given)	inactive
O=c1[nH]c2cc(Cl)ccc2n1C1CCNCC1	inactive
COc1ccc(OC)c(C=O)c1	inactive
CC(C)Br	inactive
N#Cc1cccc(C#N)c1	inactive
Oc1cc(Cl)c(Cl)cc1Cl	inactive
COC(N)=O	inactive
CCC1CCC(=O)O1 (stereo not given)	inactive

Reference: PubChem BioAssay (Tox21)
